The source made the active and inactive calls.
Tests used:
[1] = system: PRMT1 (protein arginine N-methyltransferase 1); experiment: PRMT1 binders on small-molecule microarrays, primary screen, biochemical, small-molecule microarray, 635 nm fluorescence (AID 1088); settings: small-molecule microarray binding, higher = more signal;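 note: binding of Prmt1 protein to compounds spotted on small-molecule microarray slides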
[2] = yeast growth modulation, basal conditions, primary screen, YJM789 clinical isolate, OD600, 24 h (AID 1089);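 note: growth of clinical yeast isolate S. cerevisiae YJM 789 seeded 1000 cells per well; test concentration not given here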; settings: S. cerevisiae YJM789 growth, higher = more signal, called active from +8 up or from −8 down
[3] = fission yeast growth modulation, primary screen, strain 972, OD600, 24 h, no modulator (AID 1090);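 note: basal condition with compound alone and no growth modifier present; test concentration not given here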; settings: S. pombe 972 growth, higher = more signal, called active from +8 up or from −8 down
[4] = S. cerevisiae growth modulation with rapamycin, primary screen, strain BY4716, OD600, 96 h (AID 1091); settings: higher = more signal, called active from +8 up or from −8 down; note: test concentration not given here
[5] = target: Torsin-1A-interacting protein 2 (Homo sapiens) (UniProt Q8NFQ8); experiment: LULL1 binders on small-molecule microarray, primary screen, cell lysate, human LULL1 lysate, 635/667 nm fluorescence (AID 1092); settings: hLULL1 lysate binding, 635 nm fluorescence, higher = more signal;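 note: probe is lysate of COS7 cells overexpressing human LULL1; score merges per-feature 667 nm fluorescence with signal-to-noise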
Sequence of Torsin-1A-interacting protein 2 (Homo sapiens) (Q8NFQ8 whole entry, looked up): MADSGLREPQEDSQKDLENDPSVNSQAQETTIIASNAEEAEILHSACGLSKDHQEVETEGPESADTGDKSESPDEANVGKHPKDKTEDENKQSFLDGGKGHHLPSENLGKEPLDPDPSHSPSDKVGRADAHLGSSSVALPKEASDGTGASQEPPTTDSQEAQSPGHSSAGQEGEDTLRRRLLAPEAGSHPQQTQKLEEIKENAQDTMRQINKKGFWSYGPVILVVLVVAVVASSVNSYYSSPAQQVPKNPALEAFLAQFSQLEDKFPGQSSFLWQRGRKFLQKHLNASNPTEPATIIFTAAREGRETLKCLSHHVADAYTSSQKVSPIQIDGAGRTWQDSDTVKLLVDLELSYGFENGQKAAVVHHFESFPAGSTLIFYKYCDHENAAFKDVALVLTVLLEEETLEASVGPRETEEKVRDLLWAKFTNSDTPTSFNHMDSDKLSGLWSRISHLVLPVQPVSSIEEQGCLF

[6] = E. coli growth modulation, two-sided OD650, primary screen, E. coli filamentation project, strain DRC41, 24 h (AID 1093); settings: OD650, 24 h, higher = more signal, called active from +8 up or from −8 down;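 note: MC1000 strain lacking acrAB efflux and sulA so SOS filamentation is blocked; test concentration not given here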
[7] = small-molecule microarray binders of probe aLefty2, primary screen, biochemical, biotinylated probe, 635/667 nm fluorescence (AID 1094); settings: higher = more signal;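 note: score merges spot fluorescence near 667 nm with spot signal-to-noise ratio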
[8] = system: Noggin (protein binding on small-molecule microarray); experiment: Noggin binders on small-molecule microarray, primary screen, biochemical, 635/667 nm fluorescence (AID 1095); settings: 635 nm fluorescence, higher = more signal;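 note: score merges 667 nm feature fluorescence with signal to noise over triplicate slides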
[9] = target: Neurogenic locus notch homolog protein 3 (Homo sapiens) (UniProt Q9UM47); experiment: NOTCH3 binders on small-molecule microarray, primary screen, biochemical, 635/667 nm fluorescence (AID 1096); settings: NOTCH3 binding, 635 nm fluorescence, higher = more signal
Sequence of Neurogenic locus notch homolog protein 3 (Homo sapiens) (Q9UM47 whole entry, looked up): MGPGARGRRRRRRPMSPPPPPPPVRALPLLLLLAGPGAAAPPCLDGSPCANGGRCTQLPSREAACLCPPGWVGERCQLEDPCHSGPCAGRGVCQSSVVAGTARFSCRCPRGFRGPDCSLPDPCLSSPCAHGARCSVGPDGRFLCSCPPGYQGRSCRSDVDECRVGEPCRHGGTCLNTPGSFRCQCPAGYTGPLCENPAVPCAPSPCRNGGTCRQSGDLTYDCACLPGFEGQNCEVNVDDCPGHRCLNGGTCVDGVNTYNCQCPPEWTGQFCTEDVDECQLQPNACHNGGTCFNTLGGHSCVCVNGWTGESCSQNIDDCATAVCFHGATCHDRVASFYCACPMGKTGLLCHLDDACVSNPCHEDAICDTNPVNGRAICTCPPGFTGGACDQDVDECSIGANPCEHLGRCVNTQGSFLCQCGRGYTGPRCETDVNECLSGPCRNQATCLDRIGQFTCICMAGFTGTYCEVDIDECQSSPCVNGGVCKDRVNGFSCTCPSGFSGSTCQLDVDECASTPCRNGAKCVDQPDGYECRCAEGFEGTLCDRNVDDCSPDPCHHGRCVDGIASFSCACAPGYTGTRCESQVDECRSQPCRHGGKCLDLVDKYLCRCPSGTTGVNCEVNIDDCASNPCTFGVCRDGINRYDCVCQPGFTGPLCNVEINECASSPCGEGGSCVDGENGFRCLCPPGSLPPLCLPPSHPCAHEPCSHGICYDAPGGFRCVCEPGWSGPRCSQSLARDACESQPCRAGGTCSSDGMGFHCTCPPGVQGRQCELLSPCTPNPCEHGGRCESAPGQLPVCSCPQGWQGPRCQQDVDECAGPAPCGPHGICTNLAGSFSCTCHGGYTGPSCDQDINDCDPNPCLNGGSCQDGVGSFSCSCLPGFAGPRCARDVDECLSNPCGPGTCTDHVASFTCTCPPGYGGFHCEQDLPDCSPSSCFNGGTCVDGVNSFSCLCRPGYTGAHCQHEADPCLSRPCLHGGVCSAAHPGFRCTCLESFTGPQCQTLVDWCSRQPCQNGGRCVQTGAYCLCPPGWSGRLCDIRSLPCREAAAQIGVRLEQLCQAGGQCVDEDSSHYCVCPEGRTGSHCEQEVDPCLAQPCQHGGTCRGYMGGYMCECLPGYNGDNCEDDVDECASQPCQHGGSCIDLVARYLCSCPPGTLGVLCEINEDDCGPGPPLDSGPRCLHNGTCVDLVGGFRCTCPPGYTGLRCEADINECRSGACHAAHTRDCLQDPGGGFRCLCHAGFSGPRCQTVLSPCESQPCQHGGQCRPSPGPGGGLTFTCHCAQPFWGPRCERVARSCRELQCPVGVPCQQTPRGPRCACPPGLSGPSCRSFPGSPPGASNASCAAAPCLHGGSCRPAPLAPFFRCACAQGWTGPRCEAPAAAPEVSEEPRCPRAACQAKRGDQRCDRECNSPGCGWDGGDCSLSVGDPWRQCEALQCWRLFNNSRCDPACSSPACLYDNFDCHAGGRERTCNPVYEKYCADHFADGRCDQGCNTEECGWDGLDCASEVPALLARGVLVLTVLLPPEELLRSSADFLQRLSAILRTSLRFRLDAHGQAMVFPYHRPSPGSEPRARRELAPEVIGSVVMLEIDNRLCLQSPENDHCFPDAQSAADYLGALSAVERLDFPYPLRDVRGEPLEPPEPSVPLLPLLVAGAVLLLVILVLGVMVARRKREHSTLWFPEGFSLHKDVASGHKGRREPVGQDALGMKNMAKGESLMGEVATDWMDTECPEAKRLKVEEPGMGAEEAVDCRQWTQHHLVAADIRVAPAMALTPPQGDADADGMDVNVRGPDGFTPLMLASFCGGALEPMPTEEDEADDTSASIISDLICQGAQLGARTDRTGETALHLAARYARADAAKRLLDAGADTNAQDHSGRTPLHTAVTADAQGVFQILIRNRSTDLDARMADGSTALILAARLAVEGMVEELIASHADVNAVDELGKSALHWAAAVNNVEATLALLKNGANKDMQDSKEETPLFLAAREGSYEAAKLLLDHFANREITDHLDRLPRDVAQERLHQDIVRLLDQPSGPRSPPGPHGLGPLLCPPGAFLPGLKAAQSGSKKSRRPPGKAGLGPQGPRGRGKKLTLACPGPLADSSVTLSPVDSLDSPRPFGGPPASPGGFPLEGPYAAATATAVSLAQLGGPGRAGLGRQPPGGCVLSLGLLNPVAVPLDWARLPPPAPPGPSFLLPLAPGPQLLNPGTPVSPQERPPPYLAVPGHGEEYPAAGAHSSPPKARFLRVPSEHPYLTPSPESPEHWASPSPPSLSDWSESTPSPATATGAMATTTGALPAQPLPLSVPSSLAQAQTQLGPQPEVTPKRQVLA

[10] = small-molecule microarray binders of probe aEGFR, primary screen, biochemical, biotinylated probe, 635/667 nm fluorescence (AID 1097); settings: higher = more signal;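 note: probe is a biotinylated anti-EGFR antibody binding compounds printed on slides; score combines fluorescence near 667 nm and signal to noise of each spot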
[11] = system: Plasmodium falciparum Sir2 (PF13_0152, Sir2A); experiment: pfSir2 binders on small-molecule microarrays, primary screen, biochemical, small-molecule microarray, 635 nm fluorescence (AID 1098); settings: small-molecule microarray binding, fluorescence 635 nm; higher = more signal;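 note: score merges spot fluorescence intensity with its signal-to-noise ratio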
[12] = small-molecule microarray binders of probe aDKK1, primary screen, biochemical, biotinylated probe, 635/667 nm fluorescence (AID 1099); settings: higher = more signal;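 note: score merges 667nm spot fluorescence with signal to noise across triplicate slides; reference of the scale not given here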
[13] = small-molecule microarray binders of probe aCHRDL2, primary screen, biochemical, biotinylated probe, 635/667 nm fluorescence (AID 1100); settings: higher = more signal
[14] = splicing luciferase reporter signal modulators, primary screen, spliceosome inhibition project, cell-based, HEK293, splice +/- reporter (AID 1101); settings: luminescence, 24 h, higher = more signal, called active from +8 up or from −8 down;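 note: HEK293 cells carrying a splicing-competent luciferase reporter gene; test concentration not given here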
[15] = target: Fibroblast growth factor 10 (Homo sapiens) (UniProt O15520); experiment: FGF10 binders on small-molecule microarrays, primary screen, biochemical, small-molecule microarray, 635 nm fluorescence (AID 1102); settings: FGF10 binding, fluorescence 635 nm, higher = more signal
Sequence of Fibroblast growth factor 10 (Homo sapiens) (O15520 whole entry, looked up): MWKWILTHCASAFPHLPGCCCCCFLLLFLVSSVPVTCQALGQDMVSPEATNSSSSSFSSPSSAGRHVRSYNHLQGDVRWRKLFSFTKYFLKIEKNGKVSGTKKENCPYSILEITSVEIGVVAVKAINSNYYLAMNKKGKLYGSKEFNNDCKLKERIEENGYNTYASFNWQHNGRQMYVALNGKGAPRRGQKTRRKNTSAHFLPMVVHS

[16] = system: glycogen synthase kinase-3 (GSK3A per assay name; protocol says GSK3B); experiment: GSK3 binders on small-molecule microarrays, primary screen, biochemical, small-molecule microarray, 635 nm fluorescence, GSK3A (AID 1103); settings: small-molecule microarray binding, fluorescence 635 nm; higher = more signal; note: the record names both GSK3A and GSK3B
[17] = target: Epidermal growth factor receptor (Homo sapiens) (UniProt P00533); experiment: EGFR binders on small-molecule microarrays, primary screen, biochemical, small-molecule microarray, 635 nm fluorescence (AID 1104); settings: EGFR binding, higher = more signal;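 note: score merges 667 nm emission intensity with spot signal to noise over triplicate slides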
Sequence of Epidermal growth factor receptor (Homo sapiens) (P00533 whole entry, looked up): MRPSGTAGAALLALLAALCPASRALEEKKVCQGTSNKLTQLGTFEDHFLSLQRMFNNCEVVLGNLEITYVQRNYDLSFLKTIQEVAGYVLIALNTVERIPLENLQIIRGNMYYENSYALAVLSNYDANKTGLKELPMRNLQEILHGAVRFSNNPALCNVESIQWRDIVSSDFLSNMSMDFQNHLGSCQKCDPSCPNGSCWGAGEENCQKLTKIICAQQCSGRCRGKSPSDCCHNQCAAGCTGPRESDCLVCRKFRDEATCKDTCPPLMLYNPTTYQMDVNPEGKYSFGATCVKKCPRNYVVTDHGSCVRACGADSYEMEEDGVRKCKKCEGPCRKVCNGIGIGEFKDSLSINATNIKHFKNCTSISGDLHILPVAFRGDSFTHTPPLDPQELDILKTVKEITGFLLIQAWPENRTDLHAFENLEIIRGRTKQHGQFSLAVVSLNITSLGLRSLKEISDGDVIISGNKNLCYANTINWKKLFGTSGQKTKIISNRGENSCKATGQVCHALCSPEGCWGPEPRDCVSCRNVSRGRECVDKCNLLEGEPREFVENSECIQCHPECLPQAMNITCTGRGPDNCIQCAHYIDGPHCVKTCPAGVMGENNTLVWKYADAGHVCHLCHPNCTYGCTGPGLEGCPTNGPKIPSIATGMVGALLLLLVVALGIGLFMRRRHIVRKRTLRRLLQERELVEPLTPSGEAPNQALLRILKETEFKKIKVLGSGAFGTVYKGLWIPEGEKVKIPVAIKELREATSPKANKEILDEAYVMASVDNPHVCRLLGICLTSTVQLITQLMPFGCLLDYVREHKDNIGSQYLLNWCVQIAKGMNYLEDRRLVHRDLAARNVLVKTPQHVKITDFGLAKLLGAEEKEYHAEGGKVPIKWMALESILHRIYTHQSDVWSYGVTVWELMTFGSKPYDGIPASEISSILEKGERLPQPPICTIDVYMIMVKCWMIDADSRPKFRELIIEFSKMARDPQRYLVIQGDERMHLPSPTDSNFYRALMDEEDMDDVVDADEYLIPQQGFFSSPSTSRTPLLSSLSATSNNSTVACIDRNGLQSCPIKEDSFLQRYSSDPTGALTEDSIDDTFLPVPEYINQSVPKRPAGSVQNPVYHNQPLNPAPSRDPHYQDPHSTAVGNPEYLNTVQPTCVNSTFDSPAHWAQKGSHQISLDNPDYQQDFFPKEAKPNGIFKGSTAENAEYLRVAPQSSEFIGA

[18] = target: Follistatin-related protein 3 (Homo sapiens) (UniProt O95633); experiment: FSTL3 binders on small-molecule microarrays, primary screen, biochemical, small-molecule microarray, 635 nm fluorescence (AID 1105); settings: FSTL3 binding, higher = more signal;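 note: score merges emission near 667 nm and signal to noise per printed spot across three slides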
Sequence of Follistatin-related protein 3 (Homo sapiens) (O95633 whole entry, looked up): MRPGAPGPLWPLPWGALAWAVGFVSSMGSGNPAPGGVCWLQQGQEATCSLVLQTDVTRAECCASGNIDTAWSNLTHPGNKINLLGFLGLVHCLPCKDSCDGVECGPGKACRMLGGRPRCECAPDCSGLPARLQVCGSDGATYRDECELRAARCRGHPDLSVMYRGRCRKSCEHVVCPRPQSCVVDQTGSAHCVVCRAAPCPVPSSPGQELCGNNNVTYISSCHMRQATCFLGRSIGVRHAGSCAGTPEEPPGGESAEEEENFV

[19] = target: Dickkopf-related protein 1 (Homo sapiens) (UniProt O94907); experiment: DKK1 binders on small-molecule microarrays, primary screen, biochemical, small-molecule microarray, 635 nm fluorescence scan (AID 1106); settings: DKK1 binding, higher = more signal;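 note: score merges emission near 667 nm with signal to noise over three replicate slides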
Sequence of Dickkopf-related protein 1 (Homo sapiens) (O94907 whole entry, looked up): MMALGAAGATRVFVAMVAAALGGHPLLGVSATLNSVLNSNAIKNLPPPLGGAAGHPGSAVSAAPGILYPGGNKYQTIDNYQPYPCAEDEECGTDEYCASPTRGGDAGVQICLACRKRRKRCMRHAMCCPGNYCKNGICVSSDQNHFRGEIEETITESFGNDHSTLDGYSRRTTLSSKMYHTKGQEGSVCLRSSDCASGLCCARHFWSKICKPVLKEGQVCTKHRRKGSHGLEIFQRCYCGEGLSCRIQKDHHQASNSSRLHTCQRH

[20] = system: Inhibin beta A chain (activin A); experiment: INHBA (activin A) binders on microarrays, primary screen, biochemical, small-molecule microarray, 635 nm fluorescence scan (AID 1107); settings: small-molecule microarray binding, higher = more signal;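 note: mouse activin A protein probed at 4.33 µg/mL on printed slides; score merges bound-protein fluorescence near 667 nm with spot signal-to-noise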

## O=C1C=C(c2ccccc2)C(=O)C2=C1CC([C@H]1Oc3ccccc3S(=O)(=O)N3CCC[C@@H]13)=CC2
[1]
  composite z-score: 0.345
[2]
  z-score: -0.418 (inactive)
[3]
  z-score: -3.32 (inactive)
[4]
  z-score: 13.4 (active)
[5]
  composite z-score: -0.101
[6]
  z-score: 0.542 (inactive)
[7]
  composite z-score: -0.183
[8]
  composite z-score: -0.194
[9]
  composite z-score: 0.0989
[10]
  composite z-score: -0.135
[11]
  composite z-score: -0.365
[12]
  composite z-score: -0.191
[13]
  composite z-score: -0.569
[14]
  z-score: -2.32 (inactive)
[15]
  composite z-score: 0.0925
[16]
  composite z-score: -0.009
[17]
  composite z-score: 0.0548
[18]
  composite z-score: -0.365
[19]
  composite z-score: 0.155
[20]
  composite z-score: 0.718

## N#Cc1ccc(C(O)C2C=CC3C(=O)NC(=O)C3N2Nc2ccc(Cl)cc2Cl)cc1 (stereo not given)
[1]
  composite z-score: 0.156
[2]
  z-score: -2.93 (inactive)
[3]
  z-score: -0.615 (inactive)
[4]
  z-score: 0.448 (inactive)
[5]
  composite z-score: 3.39
[6]
  z-score: -0.343 (inactive)
[7]
  composite z-score: 0.103
[8]
  composite z-score: -0.185
[9]
  composite z-score: 0.559
[10]
  composite z-score: -0.0594
[11]
  composite z-score: 1.42
[12]
  composite z-score: 0.558
[13]
  composite z-score: 1.13
[14]
  z-score: 1.9 (inactive)
[15]
  composite z-score: 0.599
[16]
  composite z-score: -0.344
[17]
  composite z-score: 0.0129
[18]
  composite z-score: -0.124
[19]
  composite z-score: -0.577
[20]
  composite z-score: 1.03

## CC(C)C[C@@H]1NC(=O)[C@@H]2C[C@H](C(=O)NCCCCCCNC(=O)CS)[C@H](c3cccc(OCCO)c3)N2C1=O
[1]
  composite z-score: 1.54
[2]
  z-score: 0.509 (inactive)
[3]
  z-score: 0.679 (inactive)
[4]
  z-score: 1.52 (inactive)
[5]
  composite z-score: 2.84
[6]
  z-score: -0.616 (inactive)
[7]
  composite z-score: -0.0124
[8]
  composite z-score: 1.66
[9]
  composite z-score: 1.02
[10]
  composite z-score: 0.0618
[11]
  composite z-score: 1.65
[12]
  composite z-score: -0.0594
[13]
  composite z-score: 0.237
[14]
  z-score: -0.356 (inactive)
[15]
  composite z-score: 1.31
[16]
  composite z-score: 1.29
[17]
  composite z-score: 0.876
[18]
  composite z-score: 1.52
[19]
  composite z-score: 1.4
[20]
  composite z-score: 0.626

## [N-]=[N+]=NCc1ccccc1[C@@H]1OC(c2ccc(OCCCO)cc2)=N[C@]1(Cc1ccccc1N=[N+]=[N-])C(=O)NCC(O)CO (stereo not given in full)
[1]
  composite z-score: 1.18
[2]
  z-score: 0.263 (inactive)
[3]
  z-score: 0.21 (inactive)
[4]
  z-score: 0.622 (inactive)
[5]
  composite z-score: 3.29
[6]
  z-score: 0.712 (inactive)
[7]
  composite z-score: 0.81
[8]
  composite z-score: 0.92
[9]
  composite z-score: 0.962
[10]
  composite z-score: 0.235
[11]
  composite z-score: 1.29
[12]
  composite z-score: 1.28
[13]
  composite z-score: 0.98
[14]
  z-score: 1.25 (inactive)
[15]
  composite z-score: 0.846
[16]
  composite z-score: 0.898
[17]
  composite z-score: 0.0004
[18]
  composite z-score: 0.418
[19]
  composite z-score: 0.0477
[20]
  composite z-score: 1.22

## COc1ccc([Si](C)(C)[C@H]2[C@H](CCO)O[C@@]3(C(=O)N(Cc4cccc(N(C=O)c5ccccc5)c4)c4ccccc43)[C@@H]2C)cc1
[1]
  composite z-score: 1.56
[2]
  z-score: 1.08 (inactive)
[3]
  z-score: 0.604 (inactive)
[4]
  z-score: 10.6 (active)
[5]
  composite z-score: 2.91
[6]
  z-score: 2.01 (inactive)
[7]
  composite z-score: 0.0893
[8]
  composite z-score: 0.785
[9]
  composite z-score: 1.07
[10]
  composite z-score: 0.0004
[11]
  composite z-score: 1.14
[12]
  composite z-score: -0.305
[13]
  composite z-score: -0.777
[14]
  z-score: -1.53 (inactive)
[15]
  composite z-score: 1.33
[16]
  composite z-score: 1.29
[17]
  composite z-score: 0.406
[18]
  composite z-score: 1.08
[19]
  composite z-score: 0.469
[20]
  composite z-score: 0.013

## CC(C)=CCCC=C(C)C(O)C1C=CC2C(=O)N(c3ccccc3)C(=O)C2N1Nc1ccc(C#N)cc1 (stereo not given)
[1]
  composite z-score: 1.38
[2]
  z-score: -1.67 (inactive)
[3]
  z-score: 0.0768 (inactive)
[4]
  z-score: 2.31 (inactive)
[5]
  composite z-score: 3.3
[6]
  z-score: -1.24 (inactive)
[7]
  composite z-score: -0.152
[8]
  composite z-score: 0.0542
[9]
  composite z-score: 1.01
[10]
  composite z-score: -0.0828
[11]
  composite z-score: 0.669
[12]
  composite z-score: 0.473
[13]
  composite z-score: 0.722
[14]
  z-score: -0.403 (inactive)
[15]
  composite z-score: 0.569
[16]
  composite z-score: 1.3
[17]
  composite z-score: 0.411
[18]
  composite z-score: 1.29
[19]
  composite z-score: 0.0902
[20]
  composite z-score: 1.16

## C=CCN1Cc2ccccc2[C@H]2OC(c3ccc(OCCCO)cc3)=N[C@@]2(CCS(=O)(=O)c2ccccc2)C1=O
[1]
  composite z-score: 1.55
[2]
  z-score: 0.601 (inactive)
[3]
  z-score: 0.546 (inactive)
[4]
  z-score: 5.35 (inactive)
[5]
  composite z-score: 2.29
[6]
  z-score: 0.557 (inactive)
[7]
  composite z-score: 0.319
[8]
  composite z-score: 1.33
[9]
  composite z-score: 1.05
[10]
  composite z-score: 0.124
[11]
  composite z-score: 1.45
[12]
  composite z-score: 1.07
[13]
  composite z-score: 1.35
[14]
  z-score: 0.767 (inactive)
[15]
  composite z-score: 0.728
[16]
  composite z-score: 1.26
[17]
  composite z-score: 0.714
[18]
  composite z-score: 1.38
[19]
  composite z-score: 0.933
[20]
  composite z-score: 0.852

## COCCOC(=O)N1C(=O)[C@@]2(c3cc(C#CCCO)ccc31)[C@H](c1ccccc1OCCO)N1[C@H](c3ccccc3)[C@H](c3ccccc3)OC(=O)[C@H]1[C@@H]2C(N)=O
[1]
  composite z-score: 1.55
[2]
  z-score: 1.48 (inactive)
[3]
  z-score: 0.142 (inactive)
[4]
  z-score: 2.99 (inactive)
[5]
  composite z-score: 3.08
[6]
  z-score: 2.16 (inactive)
[7]
  composite z-score: -0.123
[8]
  composite z-score: 1.6
[9]
  composite z-score: 1.11
[10]
  composite z-score: 0.0111
[11]
  composite z-score: 1.3
[12]
  composite z-score: -0.154
[13]
  composite z-score: 0.0318
[14]
  z-score: -1.51 (inactive)
[15]
  composite z-score: 1.19
[16]
  composite z-score: 1.21
[17]
  composite z-score: 0.312
[18]
  composite z-score: 1.05
[19]
  composite z-score: 0.433
[20]
  composite z-score: -0.0938

## COc1ccc(C(O)C2C=CC3C(=O)N(c4ccccc4)C(=O)C3N2Nc2ccc(C#N)cc2)cc1OCc1ccccc1 (stereo not given)
[1]
  composite z-score: 1.3
[2]
  z-score: -0.598 (inactive)
[3]
  z-score: 1.66 (inactive)
[4]
  z-score: 1.38 (inactive)
[5]
  composite z-score: 2.6
[6]
  z-score: -1.16 (inactive)
[7]
  composite z-score: 0.455
[8]
  composite z-score: -0.634
[9]
  composite z-score: 1.11
[10]
  composite z-score: 0.0808
[11]
  composite z-score: 1.09
[12]
  composite z-score: 1.31
[13]
  composite z-score: 1.42
[14]
  z-score: 0.471 (inactive)
[15]
  composite z-score: 0.372
[16]
  composite z-score: 0.564
[17]
  composite z-score: 0.0706
[18]
  composite z-score: 0.727
[19]
  composite z-score: -0.463
[20]
  composite z-score: 0.898

## CCN(CC)c1ccc(N2CC=CC34O[C@@H]5C=CCCOC(=O)C5[C@H]3C(=O)N(C(C)CO)[C@@H]4C2=O)cc1 (stereo not given in full)
[1]
  composite z-score: 1.05
[2]
  z-score: -1.01 (inactive)
[3]
  z-score: -1.6 (inactive)
[4]
  z-score: -0.399 (inactive)
[5]
  composite z-score: 2.11
[6]
  z-score: -0.42 (inactive)
[7]
  composite z-score: 0.0815
[8]
  composite z-score: 0.524
[9]
  composite z-score: 0.61
[10]
  composite z-score: -0.0702
[11]
  composite z-score: 1.85
[12]
  composite z-score: -0.24
[13]
  composite z-score: 0.477
[14]
  z-score: -0.0428 (inactive)
[15]
  composite z-score: 0.0925
[16]
  composite z-score: 0.519
[17]
  composite z-score: -0.79
[18]
  composite z-score: -0.157
[19]
  composite z-score: -0.0888
[20]
  composite z-score: 1.42
